Out of some 340,000 compounds screened, about 2,100 (0.62%) were called active.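 How the source made its calls: active means first-screen hits whose inhibition reached a set limit at any dose in the follow-up dose series; inconclusive means inhibition above the set first-screen limit but never retested; inactive means the rest.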 These entries were drawn from the full list. Results with a measured potency or affinity are listed apart.
Target: Rac GTPase-activating protein 1 (Homo sapiens) (UniProt Q9H0H5)
Sequence (Q9H0H5 whole entry, looked up): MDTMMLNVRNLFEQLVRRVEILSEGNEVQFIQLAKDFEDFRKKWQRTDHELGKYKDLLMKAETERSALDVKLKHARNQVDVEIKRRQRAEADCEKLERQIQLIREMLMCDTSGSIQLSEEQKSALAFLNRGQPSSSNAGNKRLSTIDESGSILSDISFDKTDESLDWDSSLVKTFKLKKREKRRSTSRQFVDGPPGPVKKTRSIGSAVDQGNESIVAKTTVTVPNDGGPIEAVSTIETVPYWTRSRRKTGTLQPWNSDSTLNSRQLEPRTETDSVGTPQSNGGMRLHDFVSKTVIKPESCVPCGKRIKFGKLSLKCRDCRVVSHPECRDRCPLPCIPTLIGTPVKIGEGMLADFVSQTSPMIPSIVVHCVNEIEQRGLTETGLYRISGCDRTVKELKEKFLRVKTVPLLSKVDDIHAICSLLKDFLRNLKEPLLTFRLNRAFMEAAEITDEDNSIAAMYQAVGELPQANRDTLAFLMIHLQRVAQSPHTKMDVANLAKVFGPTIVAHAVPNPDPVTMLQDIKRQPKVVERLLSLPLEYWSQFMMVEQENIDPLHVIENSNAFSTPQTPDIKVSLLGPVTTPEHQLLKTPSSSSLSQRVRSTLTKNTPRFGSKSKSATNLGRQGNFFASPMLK
Test: MgcRacGAP GTPase-activating activity inhibitors, confirmation, biochemical, ADP Hunter fluorescence, primary and confirmatory (AID 624330);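 further: fluorescence reports GDP produced by GAP-driven GTP hydrolysis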
Details: MgcRacGAP-stimulated Rac1 GTP hydrolysis, at 30 µM, stronger effect = higher value, GST-tagged Rac1 F28L mutant substrate

inhibition, inactive:
COC(=O)CNC(=O)c1nn(-c2cccc(OC)c2)c(=O)c2ccccc12 7.12%
CCOC(=O)C1CCN(Cc2coc3c(Cl)cc(Cl)cc3c2=O)CC1 14.9%
O=c1c(CN2CCN(c3cccc(Cl)c3)CC2)coc2c(Cl)cc(Cl)cc12 1.43%
CCOC(=O)c1cnc2c(cnn2C)c1NCCC(O)C(F)(F)F (stereo not given) 12.4%
COc1ccc(CCC(=O)NC2CCCc3ccccc32)cc1OC (stereo not given) 5.44%
CCOc1ccc(NC(=O)c2cc3n(n2)C(C(F)(F)F)CC(c2ccco2)N3)cc1 (stereo not given) 6.77%
COc1ccc(NC(=O)c2cc3n(n2)C(C(F)(F)F)CC(c2ccco2)N3)cc1 (stereo not given) 14.5%
CCN(C[C@H]1N[C@@](Cc2ccccc2)(C(=O)OC)[C@H]2C(=O)N(Cc3ccccc3)C(=O)[C@@H]12)C(=O)COc1ccccc1 2.94%
Cc1cc2[nH]c3ccccc3c2c(C)n1 5.1%
Cc1cc2c([nH]c3ccccc32)c(C)n1 17.6%
O=C(NCc1ccncc1)C(=O)Nc1ccc2c(c1)OCO2 3.26%
Cc1cc(NCc2ccncc2)ccc1Br 22.5%
Cc1ccc(CNc2ccc3c(c2)OCO3)cc1 10.4%
O=C(NCc1ccncc1)Nc1ccc2c(c1)OCO2 14.7%
COc1ccc(CN(C)C(=O)Cc2ccc(OC)c(S(=O)(=O)N3CCOCC3)c2)cc1 6.77%
O=C1CSC(c2cn(-c3ccccc3)nc2-c2cc3ccccc3oc2=O)N1Cc1cccnc1 (stereo not given) -1.18%
CCN(CC)CCCN(C(=O)c1ccccc1F)c1nc(-c2ccc(OC)cc2)cs1 13.2%
c1ccc(C2=NN(c3ccccc3)CC2)cc1 10.1%
CSc1nnc(-c2nnc(SC)n2-c2ccccc2)n1-c1ccccc1 5.06%
COC(=O)C1=C(C)NC(=O)NC1c1ccc(OCC(=O)N2CCCCC2)cc1 (stereo not given) 6.29%
CC1(C)OC(=O)C=C[C@]2(C)[C@H]3CC[C@@]4(C)[C@H](C(=O)O)OC(=O)[C@H]5O[C@]54[C@]3(C)C(=O)C[C@@H]12 10.6%
C[C@@H]1CN([C@H](C)CO)S(=O)(=O)c2ccc(C#Cc3ccccc3)cc2O[C@@H]1CN(C)C(=O)CN(C)C 10.8%
CCOc1ccc(/C=N/NC(=O)Cc2csc(Nc3cccc(C(F)(F)F)c3)n2)cc1 13.7%
Cc1ccc(/C=C/C(=O)Nc2ccc([N+](=O)[O-])cc2)o1 5.27%
Cc1ccc(/C=C/C(=O)Nc2ccncc2)o1 8.37%
O=C(O)C1C2C=CC3(CN(c4cccc(C(F)(F)F)c4)C(=O)C13)O2 (stereo not given) 2.13%
Cc1cc(C)cc(N(CC(=O)N2CCCC2)S(C)(=O)=O)c1 0.27%
COc1ccccc1C(CNC(=O)CNC(=O)c1ccccc1Cl)N1CCCC1 (stereo not given) 4.57%
CCOCCCNC(=O)/C(C#N)=C/c1ccc(C)o1 -11.1%
CCOCCCNC(=O)/C(C#N)=C/c1ccc(Cl)c([N+](=O)[O-])c1 2.68%
O=S(=O)(c1ccccc1)c1nc(Nc2cccc(O)c2)sc1Cl 8.03%
COc1ccccc1NC(=O)c1cc2ccccc2o1 10.9%
COc1ccc2[nH]c3c(c2c1)CNCC3 17.4%
O=C(CNCC1CCCCC1)Nc1ccc(OC(F)(F)F)cc1 19.5%
CCN1CCCC1CNC(=O)C(=O)Nc1ccc(OC)cc1 (stereo not given) 8.81%
O=C(CN(Cc1ccco1)C(=O)CNS(=O)(=O)c1ccc(F)cc1)NCc1ccco1 7.49%
COCc1cc(/C=N\NC(=O)c2ccc(Cl)cc2)ccc1OC 7.25%
Cc1ccc(Cn2nnc3c(=O)[nH]c(C4CCCN(C(=O)Nc5ccc(F)cc5)C4)nc32)cc1 (stereo not given) 2.33%
COc1ccc2[nH]c3c(=S)nc[nH]c3c2c1 16.8%
COc1ccc2[nH]c3c(Cl)ncnc3c2c1 2.77%
Cc1c2ccncc2cc2c1[nH]c1ccccc12 8.32%
COc1ccc2[nH]c(C)cc(=O)c2c1 17.3%
CC(C)C(=O)N(Cc1cc2ccccc2[nH]c1=O)C(C)(C)C 4.65%
Cc1ccc(S(=O)(=O)N2CCN(C(=O)COC(=O)CC(C)c3ccccc3)CC2)c(C)c1 (stereo not given) -1.45%
COc1ccccc1NC(=S)NCC1CCCO1 (stereo not given) 8.32%
Cc1cc(F)ccc1S(=O)(=O)N1CCCOC1CNC(=O)C(=O)NCC(C)C (stereo not given) 3.59%
O=C(CCC(=O)c1cccs1)NCc1ccncc1 8.09%
COc1ccccc1CNS(=O)(=O)CCNCc1ccco1 7.98%
Cc1ccc(CCNc2ccccc2C)cn1 6.7%
Cc1ccc(NCCc2ccc(C)nc2)cc1 24.8%
Cc1ccc(/C=N/Nc2nncn2N)cc1 -7.75%
CCc1nnc(N/N=C/c2c(Cl)cccc2Cl)n1N 6.89%
Cc1[nH]c2ccccc2c1/C=N/NC(N)=S 15.4%
CCc1nnc(N/N=C/c2cc(C)c(C)cc2C)n1N 8.58%
CCc1nnc(N/N=C/c2ccccc2F)n1N -6.59%
Cc1[nH]c2ccccc2c1/C=N/n1cnnc1 11.3%
Cc1ccc(CN(C)C(=O)CSc2nnc3n2CCCCC3)c(C)c1 -1.85%
CCC(C(=O)OC)n1cnc2c(nnn2-c2cccc(Cl)c2)c1=O (stereo not given) -2.79%
COc1ccc(N2CCN(C(=O)c3sc4ncn(CC(=O)N5CCCCC5)c(=O)c4c3C)CC2)cc1 22.1%
O=C(NC1CCSc2ccccc21)c1cc(S(=O)(=O)N2CCOCC2)ccc1Cl (stereo not given) 0.41%
N#Cc1ccsc1NC(=O)CCN1C(=O)C2CCCCC2C1=O (stereo not given) -1.49%
C/C(=N\NC(=O)c1c(Cl)cnn1C)c1cccc(NC(=O)c2ccc(C)cc2)c1 2.57%
COC(=O)/C(=C\c1ccc([N+](=O)[O-])cc1)NC(=O)c1ccccc1 -0.53%
CCO[C@@H]1OC(C(=O)NC2CC2)=C[C@H](c2ccccc2)[C@H]1CCCO 2.47%
COC1=C(Br)C(=O)c2ncccc2C1=O -0.95%
COC1=C(N)C(=O)c2nc(C)ccc2C1=O -3.53%
COc1ccc(CN(CC(=O)NCc2ccco2)C(=O)CNS(=O)(=O)c2ccc(C)cc2)cc1 -1.32%
COc1ccc(CCCN2CCC(CN3CCNC(=O)C3=O)CC2)cc1OC 15.8%
COc1ccc(/C=N/N2CCN(c3ccc(Cl)cc3)CC2)cc1O 13.4%
C[C@H](NC(=O)c1ccc(Cl)cc1)C(=O)NNC(=O)c1cccs1 4.07%
O=C(O)/C(=C\c1ccc(Cl)c([N+](=O)[O-])c1)c1ccc(S(=O)(=O)N2CCCCC2)s1 9.75%
COc1cc(/C=C/C(=O)OCC(=O)c2c(N)n(C)c(=O)n(C)c2=O)ccc1O 17%
COc1cc(/C=C/C(=O)OCC(=O)c2ccc[nH]2)cc(OC)c1OC 1.61%
O=C(/C=C/c1ccco1)OCC(=O)c1ccc(OC(F)F)cc1 7.34%
COc1ccc(/C=C/C(=O)OCC(=O)c2ccc[nH]2)cc1 2.04%
Cn1c(NN)nc2sc3c(c2c1=O)CC(C)(C)OC3 -17.1%
O=S(=O)(Nc1ccc(N2CCOCC2)cc1)c1ccc(F)cc1 6.7%
CSCC[C@H](NS(=O)(=O)c1ccc(C)cc1)C(=O)N1CCC(C(=O)N[C@@H](C)C(=O)O)CC1 -1.38%
O=C(CN1CCN(c2ccc(F)cc2)CC1)N(C1CCCC1)C1CCS(=O)(=O)C1 (stereo not given) 3.6%
O=C(CN1CCN(c2cccc(C(F)(F)F)c2)CC1)N(C1CC1)C1CCS(=O)(=O)C1 (stereo not given) -5.48%
CCOC(=O)c1c(C)[nH]c(C(=O)OCC(=O)Nc2cc(C)c(Cl)cc2OC)c1C 10.4%
Cc1ccc(NC(=O)N2CCCC2C(=O)NCc2ccc3c(c2)OCO3)cc1 (stereo not given) 2.95%
CC(C)Nc1nc(Oc2ccc(=O)n(-c3ccccc3)n2)nc(N(C)C)n1 12%
COc1cccc(N2CCN(C(=S)Nc3ccc(C)cc3C)CC2)c1 12.4%
O=C(Nc1ccc(F)cc1)c1cncs1 9.26%
C=CC[n+]1ccc(/C=C2\C=Cc3cc(C)ccc3N2CC)c2ccccc21 17%
CC[n+]1c(/C=C2\C=C(C)CC(C)(C)C2)sc2ccccc21 31.8%
CCc1cc2c(SCC(=O)NC3CCCC3)ncnc2s1 6.67%
COc1cccc(NC(=O)[C@@H]2CCC(=O)N2C2OC(=O)c3ccccc32)c1 (stereo not given in full) -0.84%
CC(=O)Nc1ccc(NC(=O)Cn2cnc(S(=O)(=O)N3CCOCC3)c2)cc1 -16.8%
Cc1ccc(CSCCNC(=O)CSCc2ccc([N+](=O)[O-])cc2)cc1 6.03%
Cc1ccc(CNC(=O)CSCc2ccccc2)cc1 10.2%
Cc1ccc(CSCC(=O)NCCc2ccccc2)cc1 -4.12%
Cc1ccc(CCNC(=O)CSCc2ccc(F)cc2)cc1 8.48%
CC1=C(C#N)C(c2ccc(O)cc2)C(C#N)=C(C)N1 11.8%
